Among the data in PubChem BioAssay AID504834 (National Center for Advancing Translational Sciences (NCATS), 2011) are Potency values, retold here.

The campaign covered roughly 320,000 compounds. About 22,000 (6.9%) were called active. Another 27% or so got no clear call; they are omitted. The call rests on the fitted dose curve; in most records, active means well fitted inhibition curve with a large enough effect; inconclusive means small, poorly fitted or top-dose-only effect, or another doubt; inactive means no such curve, though single readings can be large or run the other way. Shown is part of a subset that was picked to be rich in actives. Entries that show only a call come without a potency.
Potency means the concentration at half of the fitted maximal effect.

The nature of this assay: Primary qHTS for delayed death inhibitors of the malarial parasite plastid, 96 hour incubation. Particulars: P. falciparum luciferase reporter growth; series mostly up to 28.7 µM. The gist of the method: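 Two parasite generations (96 h, 37 C, 5% CO2) of compound exposure in infected erythrocytes (0.05% parasitemia, 2% hematocrit). Luciferase-reporter P. falciparum; decreased luminescence indicates inhibited growth, aimed at apicoplast-acting delayed death.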
(In general: In qHTS, concentration-response curves come from the screen itself.)
On to `Cc1ccc(N2C(=O)CC(N3CCSCC3)C2=O)c(C)c1` (configuration not stated), for which the Potency entry is “inactive”. The value for `COc1ccc(S(=O)(=O)N2CCN(C(C)C(=O)Nc3ccc(C(C)C)cc3)CC2)cc1` (configuration not stated) was “inactive”. To `Cn1c(=O)c2c(nc(N3CCCCCC3)n2CC(O)COc2ccc(Cl)cc2)n(C)c1=O` (configuration not stated) belongs “inactive”; to `O=C(Cc1ccc(F)cc1)N/N=C/c1ccc2c(c1)OCO2`, “inactive”; to `O=C(COc1cccc(-n2cnnn2)c1)NCCC1=CCCCC1`, 10.4 µM (active). For `COc1ccccc1N1CCN(C(=O)c2ccc(NC3=NC4CS(=O)(=O)CC4S3)cc2)CC1` (configuration not stated), the Potency was 10.4 µM (active). As to `CC1CCCC(NC(=O)c2cc(-c3ccncc3)nc3ccccc23)C1C` (configuration not stated), the Potency result is “inactive”.

Turning to `CCOc1cc(C(=S)N2CCOCC2)ccc1O`, the Potency was 13.1 µM (active). Take `Cc1ccc(Sc2cc(C(=O)c3ccccc3C(=O)O)ccc2[N+](=O)[O-])cc1`: the Potency result is “inactive”. `CCCc1cc(C(=O)Nc2ccc(Cl)cn2)cs1`: the Potency entry was “inactive”.

Take `OC1CCCN(c2ncnc3c2nnn3Cc2c(F)cccc2Cl)C1` (configuration not stated): the Potency entry was “inactive”. The value for `Cc1ccc(NC(=O)CCCNC(=O)c2ccc(Cl)cc2)cc1S(=O)(=O)N1CCOCC1` was “inactive”; that for `CCCNC(=O)c1cnc(-c2ccccc2)nc1-c1ccccc1` was “inactive”; that for `CCCCCC(O)(CCN1CCCCC1)c1ccccc1` (configuration not stated) was “inactive”.

`CN(C)CCN(C(=O)CN1C(=O)c2ccccc2C1=O)c1nc2cc3c(cc2s1)OCCO3`: the Potency result was “inactive”. To `COc1ccc(CCNC(=O)C(=O)NCC2OCCN2S(=O)(=O)c2ccc(F)cc2)cc1OC` (configuration not stated) belongs “inactive”. To `CCO[C@H]1OC(C(=O)N2CCCCCCC2)=C[C@@H](c2ccc(C(F)(F)F)cc2)[C@@H]1CCCO` belongs 3.29 µM (active); to `CC(=O)N1CCN(CC(C)(C)NS(=O)(=O)c2ccc(C)cc2)CC1`, “inactive”; to `O=C(Cn1c(=O)n(Cc2ccco2)c(=O)c2ccccc21)NCC1CCCO1` (configuration not stated), “inactive”.

`CCOC(=O)CSc1nnc(-c2ccco2)n1C`: the Potency entry is “inactive”. For `Cc1csc(NC(=O)c2ccc(-c3ccc(Cl)cc3Cl)o2)n1`, the Potency was 4.65 µM (active). To `CCOc1ccc(C(=O)NC2CCN(S(=O)(=O)CC)CC2)cc1` belongs 2.33 µM (active); to `Cc1cc(C)c(NC(=O)CN2C(=O)NC(Cc3ccccc3)C2=O)c(C)c1` (configuration not stated), “inactive”. With `CCN(CC(=O)Nc1ccc(NC(C)=O)cc1)C(=O)C1CC(=O)N(Cc2ccc(C)cc2)C1` (configuration not stated), the Potency entry is “inactive”. With `O=C(c1cccc2ccccc12)N1CCN(c2ccccc2F)CC1`, the Potency result was “inactive”. The value for `CCOC(=O)Cn1c(CN(Cc2ccccc2)Cc2ccccc2)nc2c1c(=O)[nH]c(=O)n2C` was 3.29 µM (active); that for `Cc1csc(NC(=O)C2CCN(S(=O)(=O)c3ccccc3)CC2)n1` was “inactive”. The value for `O=C(Oc1ccc(Br)cc1)c1cccnc1` was “inactive”; that for `O=C(NCc1ccccc1Cl)C1CCN(c2ncnc3c2nc2n3CCCCC2)CC1` was “inactive”. As to `CCCCNC(=O)c1onc(CSc2cccc(OC)c2)c1C(=O)O`, the Potency entry is “inactive”. The value for `COCCNc1ncnc2c1nc1n2CCCC1` was “inactive”; that for `O=C(NCCCNC(=O)c1ccccc1Cl)c1cnccn1` was “inactive”; that for `CCN1C(=NCCc2cccnc2)N[C@@H](c2ccccc2)C(C(=O)OC)=C1C` was “inactive”. Consider `COc1ccccc1NC(=O)CSc1nnc(C)n1CC1CCCO1` (configuration not stated), for which the Potency result was “inactive”. The value for `CCCOc1ccc(CNC(=O)C2CCN(c3nn4c(=O)cc(C)nc4s3)CC2)cc1` was 11.7 µM (active). The value for `Cc1cc(C(=O)N/N=C/c2ccccn2)c2ccccc2n1` was “inactive”; that for `CN(CC(=O)NCCc1ccc(F)cc1)CC(=O)Nc1ccc(F)c(F)c1F` was “inactive”. With `COc1cccc(NC(=O)c2ccc(S(=O)(=O)N(C)C)cc2)c1`, the Potency result is “inactive”. To `CCOc1ccccc1-c1cc(C(=O)N/N=C(\C)c2cccnc2)c2ccccc2n1` belongs “inactive”; to `Cc1ccc(NS(=O)(=O)c2ccc(N/N=C/c3ccccc3OCC(=O)O)c([N+](=O)[O-])c2)c(C)c1`, 9.28 µM (active). To `O=C(Cc1ccccc1Cl)N1CCOCC1` belongs “inactive”; to `CNCC(O)c1ccc(O)c(O)c1` (configuration not stated), “inactive”; to `COc1cccc(NC(=O)N2C3CCCC2CC(NC(C)=O)C3)c1` (configuration not stated), “inactive”.

With `CCOc1ccc(NC(=O)CCC(=O)NNC(=O)NC2CCCCC2)cc1`, the Potency entry was “inactive”. As to `Cc1ccccc1NC(=O)NCC1CCN(Cc2cccc(Cl)c2)CC1`, the Potency entry was “inactive”. To `COc1ccc(C2C(C(C)=O)=C(O)C(=O)N2Cc2cccnc2)cc1` (configuration not stated) belongs “inactive”; to `CC(=O)Nc1nc2c(s1)C(=O)NCC(C)(C)C2`, “inactive”.

As for `Cc1c2cnn(-c3ccccc3)c(=O)c2c(C)n1CCCC(=O)N1CCN(C)CC1`, the Potency was 13.1 µM (active). To `O=C(NC(=S)Nc1ccc(Cl)c(C(=O)O)c1)c1cncc(Br)c1` belongs “inactive”; to `O=P(O)(CN1CCCCCC1)C1Cc2ccccc2C1`, “inactive”. The value for `COc1cc([N+](=O)[O-])cc([N+](=O)[O-])c1NC(=O)N1CCOCC1` was “inactive”; that for `O=C(Nc1ccc(Br)cc1)c1cc(S(=O)(=O)Nc2ccccn2)ccc1Cl` was “inactive”.

For `O=C1CC2(CC(c3ccc(Cl)cc3)=NO2)C(=O)N1c1ccccc1` (configuration not stated), the Potency result was “inactive”. The value for `NC(=O)c1c(NC(=O)CSc2nc(N)cc(=O)[nH]2)sc2c1CCCC2` was “inactive”; that for `CN(C)C(=O)c1nc2ccc(Cl)cn2c1CNCc1cccc(OC(F)(F)F)c1` was “inactive”; that for `Oc1ccc(Br)cc1/C=N/Nc1ccccn1` was “inactive”. With `O=C(Nc1cccc2c1N(C(=O)c1ccco1)CCC2)c1ccco1`, the Potency entry was “inactive”. The value for `CCOC(=O)N1CCC(NC(=O)C(NS(=O)(=O)c2ccc3c(c2)CCN3C(=O)CC)C(C)C)CC1` (configuration not stated) was 16.5 µM (active). Take `O=C(NCCCN1CCOCC1)c1ccccc1NS(=O)(=O)c1ccc(F)cc1`: the Potency entry is “inactive”. For `CC(=O)N1CCc2cc(S(=O)(=O)Nc3ccccc3N3CCN(C)CC3)ccc21`, the Potency result is “inactive”. The value for `CCOC(=O)CC(=O)CSc1nc(-c2ccccc2)cc(-c2ccc(Cl)cc2)c1C#N` was 7.38 µM (active); that for `O=C(c1ccncc1)N1CCN(S(=O)(=O)c2cccc([N+](=O)[O-])c2)CC1` was “inactive”.

For the molecule `NC1=NN(c2cccc(C(=O)O)c2)C(=O)C1`, the Potency is 13.1 µM (active). Turning to `COc1ccccc1C(CNC(=O)c1cccc(S(=O)(=O)Nc2ccc(F)cc2)c1)N(C)C` (configuration not stated), the Potency is 8.28 µM (active). To `Cc1nc2ccccc2c(=O)n1NC(=O)c1ccc(Cl)c([N+](=O)[O-])c1` belongs “inactive”; to `O=C(Nc1ccc(N2CCCCC2)cc1)c1cc(S(=O)(=O)N2CCOCC2)ccc1F`, “inactive”. To `Cc1ccc(/C=N/NC(=O)CN2CCN(Cc3ccccc3)CC2)s1` belongs “inactive”.
